Rango-impB inh: qHTS Assay for Inhibitors of Rango (Ran-regulated importin-beta cargo) - Importin beta complex formation; Rango CFP/YFP FRET sensor + importin beta, 45 min; Potency, µM (titrated, usually from 92.2 µM), inactives show top-dose inhibition of complex formation; Importin subunit beta-1 (Homo sapiens), Q14974; 0.031% of 340,000 active; calls by dose curve;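 also: 0% = DMSO wells and 100% = buffer wells lacking importin beta; nearly all actives have a fitted effect of over 15% in size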
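FRET biosensor (snurportin 1 IBB flanked by EYFP and cerulean), 50 nM, with compound 5 min, then 0.125 microM importin beta in PBS, 1 mM DTT, 0.02% Tween-20, 0.1% BSA. CFP/YFP ratio read after 45 min at room temperature; pre-read flags interference.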
ALOX12 inh: Primary qHTS assay for inhibitors of human arachidonate 12S-lipoxygenase (ALOX12): Round 2; purified 12hLO, xylenol orange hydroperoxide absorbance; Potency, µM (doses to about 108 µM), inactives show at the highest dose activity change, negative = inhibition, usual class: inhibitors; AID 1671190, 2021; 1.1% of 580,000 active; Polyunsaturated fatty acid lipoxygenase ALOX12 (Homo sapiens), P18054; also: % is scaled to controls: 0 for no effect and ±100 for the full control effect
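Purified human 12hLO at 150 nM in 25 mM Hepes, 0.01% Triton X-100, pH 7.0, preincubated 15 min at room temperature with compound. Reaction started with 40 uM arachidonic acid, 30 min at room temperature. Hydroperoxide measured by Fe-xylenol orange, 573/405 nm absorbance ratio.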
Rango dissoc inh: qHTS Assay for Inhibitors of RanGTP induced Rango (Ran-regulated importin-beta cargo) - Importin beta complex dissociation. Snurportin-1 (Homo sapiens) + GTP-binding nuclear protein Ran (Homo sapiens) + Importin …. Biochemical FRET Rango-importin beta, RanGTP-induced dissociation. Potency, µM (highest dose often 46.1 µM), for the others: at the top dose activity change, negative = inhibition. 0.071% of 340,000 active. AID 540253, 2011; calls by dose curve; also: % of control where 0% means no effect; nearly all actives have a fitted effect of over 45% in size
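Rango/importin beta premix (0.1/0.25 uM final), PBS + 1 mM DTT + 0.02% Tween-20 + 0.1% BSA; cpd 5 min RT; FRET pre-read; + RanGTP-RCC1 (0.6 uM Ran, 2 mM GTP, 0.2 uM RCC1); 45 min RT; FRET post-read, ex 430, em 486/530 nm.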
TDP1 block: qHTS Assay for Inhibitors of Tyrosyl-DNA Phosphodiesterase (TDP1); 0.28% of 350,000 active; Potency, µM (doses to about 130 µM), inactives show top-dose activity change, negative = inhibition, most hits filed as inhibitors; AID 485290, 2010; recombinant TDP1, AlphaScreen DNA substrate cleavage; also: % is scaled to controls: 0 for no effect and ±100 for the full control effect; nearly all actives have a fitted effect of over 40% in size
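Enzyme-compound mixtures sat 15 min at room temperature, followed by a 5 min reaction with 15 nM final substrate and 10 min with AlphaScreen beads. Recombinant human Tdp1 was used at 1 nM final.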
PTAP TSG101 blk: qHTS Assay for Iinhibitors of HIV-1 Budding by Blocking the Interaction of PTAP/TSG101 | Potency, µM (titrated, usually from 115 µM), inactives show top-dose activity change, negative = inhibition, actives largely listed as inhibitors | Fluorescence polarization, FITC-PTAP peptide / Tsg101 binding | Tumor susceptibility gene 101 protein (Homo sapiens), Q99816 | 340,000 tested, under 10 active; active = well fitted inhibition curve with a large enough effect in the main read-out, with a control signal flat, not every such curve was filed as active; inconclusive = small, poorly fitted or top-dose-only effect, or effect the other way, or a change in a side signal; inactive = no such curve, though single readings can be large or run the other way; also: % of control where 0% means no effect
Target sequence (Q99816 whole entry, looked up): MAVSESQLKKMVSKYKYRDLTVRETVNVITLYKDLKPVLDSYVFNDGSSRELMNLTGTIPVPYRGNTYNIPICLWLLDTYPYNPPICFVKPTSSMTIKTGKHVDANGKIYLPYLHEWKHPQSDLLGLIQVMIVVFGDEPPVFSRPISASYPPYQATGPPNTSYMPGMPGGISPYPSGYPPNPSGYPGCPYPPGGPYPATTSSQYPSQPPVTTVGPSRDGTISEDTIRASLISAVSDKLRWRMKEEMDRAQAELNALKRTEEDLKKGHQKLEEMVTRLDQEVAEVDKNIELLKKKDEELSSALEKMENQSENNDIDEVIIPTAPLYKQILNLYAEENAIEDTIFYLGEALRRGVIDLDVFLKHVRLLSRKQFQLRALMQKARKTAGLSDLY
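Compounds were pin-transferred onto Tsg101 binding domain (10 uM final) in HEPES pH 7.5 buffer, then FITC-PTAP peptide was added at 50 nM final. After 20 min at RT, polarization reported peptide displacement across a qHTS concentration series.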
ClpP mod: qHTS Assay for Activators of ClpP; ATP-dependent Clp protease proteolytic subunit (Bacillus subtilis (strain 168)), P80244; purified B. subtilis ClpP, FRET peptide cleavage, 20 min; Potency, µM (top dose mostly 57.5 µM), for the others: at the highest dose activity change, negative = active; 1.9% of 340,000 active; active = well fitted falling curve with a large enough effect; inconclusive = small, poorly fitted or top-dose-only effect; inactive = no such curve, though single readings can be large or run the other way; also: the source files actives as falling curves though it sought activators and does not explain the sign; nearly all actives have a fitted effect of over 65% in size
Target sequence (P80244 whole entry, looked up): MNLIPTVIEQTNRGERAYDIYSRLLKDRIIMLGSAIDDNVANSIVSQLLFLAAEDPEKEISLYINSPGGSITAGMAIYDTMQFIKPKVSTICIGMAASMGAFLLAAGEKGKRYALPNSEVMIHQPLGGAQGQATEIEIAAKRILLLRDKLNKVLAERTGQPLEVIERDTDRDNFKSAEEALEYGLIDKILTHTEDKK
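FRET quenching reversal measured ClpP activation: 10 microg/mL B. subtilis ClpP at pH 8 with the FRET-FV decapeptide, read at 430 nm after 320 nm excitation. The 20-min minus 0-min signal was scaled between DMSO/no-enzyme wells and ADEP (5.8 microM final).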
ClpP validation: qHTS Assay for Activators of ClpP: Hit Validation of Inhibitors. shares compounds with ClpP mod. Potency, µM (doses to about 57.5 µM), inactives show at the highest dose activity change, negative = inhibition, usual class: inhibitors. 40% of 470 active. purified B. subtilis ClpP, FRET-FV substrate cleavage, 20 min. AID 743245, 2014; also: % is scaled to controls: 0 for no effect and ±100 for the full control effect; nearly all actives have a fitted effect of over 70% in size
* = called active by the depositor; ? = inconclusive; · = not tested or not shown; [ ] = remark or other dose. A selection: hits, their analogues and other compounds. The true share with any hit is near 2.4%. Unless noted, calls follow the shape of the dose curve; as a rule, active = well fitted curve in the direction sought with a large enough effect; inconclusive = small, poorly fitted or top-dose-only effect, or another doubt; inactive = no such curve, though single readings can be large; an effect the other way counts as inactive or inconclusive. Potency is read from the fitted curve at half-maximal effect.

SMILES | Rango-impB inh | ALOX12 inh | Rango dissoc inh | TDP1 block | PTAP TSG101 blk | ClpP mod | ClpP validation
COC(=O)[C@@H]1Cc2nc[nH]c2CN1Cc1ccc(Cl)cc1 | · | 48%[176 µM] | · | · | · | · | ·
O=C(Nc1ccc(-c2cn3ccccc3n2)cc1)c1ccc(Cl)cc1 | 0% | 3% | 16% | 3% | 0% | 76% | -14%
O=C(NCc1ccccc1)C(c1ccncc1)n1c(=O)c(-c2cc3ccccc3[nH]2)nc2ccccc21 (configuration not stated) | · | ? | · | · | · | -21% | ·
O=C(CC1CCCCC1)NCc1nnc2cc(-c3nc(C4CC4)no3)ccn12 | · | -12% | · | · | · | · | ·
CNC(=O)c1cc(S(=O)(=O)N2CC(C)OC(C)C2)ccc1N1CCOCC1 (configuration not stated) | 1% | -5% | 0% | 3% | -3% | 37% | -1%
CCCC(=O)Nc1cc(-c2nc3ncccc3o2)ccc1C | 3% | 3% | -13% | -2% | -7% | 3.2µM* | 24µM*
Clc1ccc2nc3ccccn3c2c1 | 0% | 0% | -4% | 0% | -5% | 2.5µM* | ?
Cn1c(-c2ccc(CN3CCCCC3)o2)nc2ccccc21 | -2% | 0% | -15% | 1% | 0% | 3.5µM* | 17µM*
O=C(NCc1ccnc(N2CCCC2)c1)c1ccccc1F | · | -18% | · | · | · | · | ·
Cn1c(C(=O)NCCC2=CCCCC2)cc2c(=O)n3ccccc3nc21 | ? | -7% | ? | 3% | -4% | 7.9µM* | -16%
O=C(Nc1cccc(-c2nc3ccccc3o2)c1)c1ccc(-c2ccc(Br)cc2)o1 | · | ? | · | · | · | 4µM* | 11%
COc1ccc2nc(NC(=O)c3ccc(-n4nc(C)cc4C)cc3)sc2c1 | 0% | 276% | -8% | -1% | -4% | -103% | 27µM*
O=C1NC(=NC2CCCC2)C2(CCCN([S+](=O)([O-])c3cccs3)C2)N1c1cc(F)cc(F)c1 (configuration not stated) | · | 2%[6.33 µM] | · | · | · | · | ·
COc1ccc(NC2=CC(c3ccc(F)cc3)N(c3ccc(OC)cc3)C2=O)cc1 (configuration not stated) | -4% | ? | 1% | 7% | -1% | 94% | ?
CCOc1ccccc1CNC(=O)c1cnc2sc(N3CCCCCC3)nn2c1=O | · | -9% | · | 5% | · | 3.2µM* | -5%
CCCN(CC(=O)Nc1ccccc1C)C(=O)c1ccc(-c2ccc(C(C)=O)cc2)o1 | 1% | · | 0% | · | 2% | 8.9µM* | 19µM*
O=C(NC1CCN(c2cc(-c3cccs3)[nH]n2)C1)c1ccccc1 (configuration not stated) | · | 41% | · | · | · | · | ·
COc1ccc(NC(=O)c2oc3ccccc3c2NC(=O)c2ccco2)c(OC)c1 | ? | -25% | -9% | 0% | -2% | 357% | ?
Cc1ccc(-c2cc3nc(-c4ccccc4)cc(N4CCC5(CC4)OCCO5)n3n2)cc1 | ? | 0% | ? | -13%[56.1 µM] | 2% | 7.1µM* | 4%
CCn1nc(C(=O)Nc2ccccc2F)c2ccccc2c1=O | · | -27% | · | · | · | · | ·
O=C(c1ccncc1)N1CCN(S(=O)(=O)c2cccc(Cl)c2)CC1 | 3% | -20% | 15% | · | -3% | 3.2µM* | 0%
COc1ccc(CNc2ncnc3c2CN(c2ccc(Cl)cc2)C(=O)N(C)C3)cc1 | · | -12% | · | · | · | · | ·
